Bioassay records (PubChem)
HP1b binding inh: HP1-beta chromodomain-methylated histone interaction inhibition; Potency, µM (top dose mostly 114 µM), without a hit: top-dose activity change, negative = inhibition, hits mostly inhibitors; 390,000 tested, 0.56% active; AlphaScreen HP1-beta / biotin-H3K9me3 peptide binding; further: potency means the concentration at half of the fitted maximal effect; nearly all actives have a fitted effect of over 70% in size
Target sequence (P83916 whole entry, looked up): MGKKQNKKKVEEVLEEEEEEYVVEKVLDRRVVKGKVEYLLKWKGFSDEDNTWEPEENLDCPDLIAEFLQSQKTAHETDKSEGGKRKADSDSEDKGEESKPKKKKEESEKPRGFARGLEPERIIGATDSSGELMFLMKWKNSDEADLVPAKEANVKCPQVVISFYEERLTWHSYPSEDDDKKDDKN
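Compound inhibition of the preformed complex between 50 nM HP1-beta and 50 nM biotinylated H3K9me3 peptide was read by AlphaScreen. Buffer was PBS pH 7.4 with 0.01% Tween-20. Incubations ran 30 min at room temperature, with 10 ug/mL donor/acceptor beads.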
BAZ2B block: BAZ2B (human) inhibition; Q9UIF8; AlphaScreen BAZ2B-H3K14Ac peptide displacement; Potency, µM (titrated, usually from 114 µM), for the others: at the top dose activity change, negative = inhibition, most hits filed as inhibitors; 360,000 tested, 4.4% active; AID 504333; further: potency means the concentration at half of the fitted maximal effect; on the % scale 0 is the no-effect control and ±100 the full control effect; nearly all actives have a fitted effect of over 60% in size
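AlphaScreen luminescence quantifies BAZ2B engagement of H3K14Ac peptide; the protein and biotinylated peptide are both at 50 nM final, buffer PBS pH 7.4 with 0.01% Tween-20, all steps at room temperature.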
G9a inh: blocks human histone lysine methyltransferase G9a | G9a H3K9 monomethylation, AlphaScreen, 2 h | Potency, µM (top dose mostly 102 µM), inactives show top-dose activity, negative = inhibition, actives largely listed as inhibitors | 350,000 tested, 8.8% active; further: potency means the concentration at half of the fitted maximal effect; on the % scale 0 is the no-effect control and ±100 the full control effect; nearly all actives have a fitted effect of over 75% in size
Target sequence (Q96KQ7 913-1193 limits assumed): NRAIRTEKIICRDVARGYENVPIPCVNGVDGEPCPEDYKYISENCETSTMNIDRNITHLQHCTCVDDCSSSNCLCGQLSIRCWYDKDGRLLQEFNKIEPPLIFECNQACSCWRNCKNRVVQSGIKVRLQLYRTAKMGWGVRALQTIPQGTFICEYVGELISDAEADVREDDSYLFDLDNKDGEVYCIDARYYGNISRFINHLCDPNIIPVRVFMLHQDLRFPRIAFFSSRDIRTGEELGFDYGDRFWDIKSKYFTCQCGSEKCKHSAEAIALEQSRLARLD
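G9a (20 nM) was preincubated 15 min with compound, then reacted 2 h at room temperature with 500 nM biotin-H3K9 peptide and 20 µM SAM. Monomethyl-H3K9 detected by AlphaScreen using anti-H3K9me1 antibody.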
Six1-Eya2 blk: Six1/Eya2 interaction inhibition | Q15475+O00167 | AlphaScreen GST-Six1/His-Eya2 binding, biochemical; hits give low values | activity change, % (concentration not given with the values) | 360,000 tested, 0.56% active | AID 651725; in the data active means activity change below about -65%; inconclusive means mostly about -30% to -63%; further: on the % scale 0 is the no-effect control and ±100 the full control effect
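AlphaScreen luminescence read after one hour at 37 °C in darkness. Pin-transferred compounds met GST-Six1 and His-Eya2 protein (5X stock 250 nM/500 nM) plus glutathione donor and Ni-chelate acceptor beads (5X, 50 ug/mL).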
JMJD2A Tudor: JMJD2A Tudor domain (human) inhibition; AlphaScreen JMJD2A-Tudor / H3K4me3 peptide binding; Potency, µM (doses to about 114 µM), for inactives: at the top dose activity change, negative = inhibition, actives largely listed as inhibitors; 390,000 tested, 4.4% active; further: potency means the concentration at half of the fitted maximal effect; on the % scale 0 is the no-effect control and ±100 the full control effect; nearly all actives have a fitted effect of over 50% in size
CtBP-E1A blk: blocks the CtBP interaction with E1A; AlphaScreen GST-E1A/His-CtBP binding, 1536-well; hits give low values; activity change, % (test concentration not listed); 340,000 tested, 0.49% active; in the data active means activity change below about -65%; inconclusive means mostly about -30% to -63%; further: on the % scale 0 is the no-effect control and ±100 the full control effect
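Protein mix (5X: 125 nM each GST-E1A, His-CtBP) was incubated with pinned compound 2 h at 37 deg C in dark, in 50 mM Tris pH 8.0 buffer with 300 mM NaCl. Glutathione donor and nickel acceptor beads followed; AlphaScreen signal read after 1 h.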
* marks the source's active call; other numbers are inactive results; ? = inconclusive; . = no result given; [ ] = remark or other dose. An excerpt weighted towards active compounds, which were near 10% of everything screened. Unless noted, the call rests on the fitted dose curve; in most records, active means well fitted inhibition curve with a large enough effect; inconclusive means small, poorly fitted or top-dose-only effect; inactive means no such curve, though single readings can be large or run the other way.

SMILES	HP1b binding inh	BAZ2B block	G9a inh	Six1-Eya2 blk	JMJD2A Tudor	CtBP-E1A blk
CCCCOc1ccc(C2=NC(c3cccs3)=Nc3ccc(CC)cc3N2)cc1	-11.6%	?	?	.	?	.
O=C1CN(C(=O)c2cc3ccccc3oc2=O)C(c2ccc(F)cc2)c2cc(Br)ccc2N1 (configuration not stated)	30.8%	-34.2%	?	-7.5	-34.5%	-1.7
O=C(O)c1ccc2c(c1)C(=O)N([C@H](Cc1ccc3ccccc3c1)C(=O)O)C2=O	.	?	9.8%[12.7 µM]	.	?	.
O=[N+]([O-])c1ccc(CSc2nnc(-c3cccnc3)o2)cc1	14.5%	-20.6%	7.5%[59 µM]	-3.3	-10.7%	.
COc1ccc(/C=C2/C(=O)N(c3cccc(F)c3)N=C2C)c(OC)c1	-6.6%	?	19.3%[0.501 µM]	7.2	-22.9%	-12.1
Cc1cc(C)n(CC(C)C(=O)O)n1 (configuration not stated)	7.8%	79.4µM*	.	5.3	-13.4%	-4.5
CCOC(=O)CSc1nnc(-c2ccccc2)c(-c2ccccc2)n1	32.2%	0.6%	47.1%	1.1	9.9%	-6.4
O=C(O)c1ccc(CN2C(=O)c3ccc(C(=O)O)cc3C2=O)cc1	32.7%	-19.8%	-10.7%[2.33 µM]	7.3	-4.3%	5.1
COc1ccc(CNCCNC(=O)c2cccs2)c(OC)c1OC	-22.0%	56.2µM*	14.1µM*	7.1	22.4µM*	-6.3
COc1ccc(-c2ccc(C3C(C#N)=C(N)Oc4n[nH]c(C)c43)o2)cc1 (configuration not stated)	-27.2%	50.1µM*	?	?	?	-66.9*
Cc1ccc(C(=O)N2CCCC(C(=O)c3ccc(Oc4ccccc4)cc3)C2)cn1 (configuration not stated)	44.2%	-15.2%	-7.0%	-1.9	-10.0%	1.9
Oc1oc(-c2ccccc2)nc1C=Nc1ccccc1	6.9%	-11.6%	?	-3.2	89.1µM*	8.9
CCC(C)Sc1ccc(-c2nc3ccc(C)cn3c2NCc2ccccc2)cc1OC (configuration not stated)	0.4%	?	4.1%[2.33 µM]	-11.7	?	-18.4
O=C(NNC(=S)Nc1ccccc1)Nc1ccccc1	16.8%	-23.7%	.	5.2	-16.2%	-8.1
CC(=Nc1cccc(O)c1)c1sc2ccccc2c1O	16.8%	39.8µM*	?	2.2	-10.1%	6.0
CC1(C)CC2CC(C)(CN2C(=O)COC(=O)c2ccccc2C(F)(F)F)C1 (configuration not stated)	48.9%	-3.1%	20.6%[12.7 µM]	-2.2	8.1%	.
CC(=O)N/C(=C\c1ccccc1)C(=O)OCc1cccc(S(=O)(=O)N(C)C)c1	26.8%	-2.4%	37.2%[0.501 µM]	0.3	5.5%	3.8
COCCN1C(=O)COc2ccccc2C1C(=O)Nc1ccc2c(c1)OCCO2 (configuration not stated)	.	.	.	5.8	.	5.5
CCOC(=O)c1ccc(N2C(=O)c3n[nH]c(-c4ccco4)c3C2c2ccc(F)cc2)cc1 (configuration not stated)	-13.7%	.	11.2µM*	.	?	.
O=C1C2C3CCCC3=C3CCCC3C2C(=O)N1c1ccccc1Cl (configuration not stated)	34.4%	.	.	.	-17.1%	.
CCN(CC(=O)NCc1cccs1)C(=O)CCC(=O)c1ccc(C)cc1	30.9%	1.0%	?	-2.3	-11.0%	-1.0
CCOC(=O)C1CCN(Cc2cn[nH]c2-c2ccccc2)CC1	?	?	7.94µM*	0.5	3.16µM*	-0.6
O=C(NC(NCc1ccccn1)(C(F)(F)F)C(F)(F)F)c1ccco1	26.4%	50.1µM*	16.5%	-73.4*	0.708µM*	?
CC(=O)C1=C(O)C(=O)N(Cc2cccnc2)C1c1ccc(O)cc1 (configuration not stated)	6.3%	79.4µM*	50.1µM*	-9.9	-19.5%[11.4 µM]	.
Cc1ccc(-c2nnc(SCC(=O)N3CCCc4ccccc43)o2)cc1	15.0%	0.9%	-4.1%[59 µM]	.	-4.1%	.
SMILES	HP1b binding inh	BAZ2B block	G9a inh	Six1-Eya2 blk	JMJD2A Tudor	CtBP-E1A blk
Cc1ccc(S(=O)(=O)c2nc(-c3ccc(F)cc3)oc2SCC(N)=O)cc1	34.5%	0.4%	12.6µM*	-6.1	-9.4%	-5.1
c1ccc(-c2ccccc2OCCCN2CCCCCC2)cc1	?	56.2µM*	3.55µM*	-2.0	20µM*	.
Cc1cc(C)cc(NC(=O)C2CCCN(S(=O)(=O)c3cccc4nsnc34)C2)c1 (configuration not stated)	37.0%	.	4.8%[59 µM]	.	-20.0%	.
Cc1ccc(C(=O)NCC(c2ccco2)S(=O)(=O)c2cccs2)cc1C (configuration not stated)	19.7%	-9.1%	6.3%[59 µM]	.	-21.8%	.
CCCOc1ccc(C2/C(=C(\O)c3c(C)[nH]c(C(=O)OC)c3C)C(=O)C(=O)N2CCN(C)C)cc1 (configuration not stated)	7.4%	-11.2%	?	2.3	?	1.4
CN(C)c1ccc(NC(=O)CSc2nnc(-c3cccs3)n2Cc2ccco2)cc1	?	44.7µM*	10µM*	?	39.8µM*	?
O=C(COC(=O)c1ccc2c(c1[N+](=O)[O-])C(=O)c1ccccc1C2=O)NC1CC1	36.7%	-10.3%	35.5µM*	?	-16.0%	?
O=C(N/N=C/c1ccc(N2CCCC2)c([N+](=O)[O-])c1)c1cccnc1	-5.1%	?	?	-4.2	-21.8%	-10.3
Cc1cc(C)n2ncc(C(=O)Nc3ccc(Cl)c(Cl)c3)c2n1	?	-10.5%	39.8µM*	8.4	-24.6%	-8.4
C=CCOc1cccc(C2C(C(=O)c3ccco3)=C(O)C(=O)N2Cc2ccco2)c1 (configuration not stated)	4.5%	-37.4%	44.7µM*	-13.3	-35.9%	-9.3
COc1ccccc1Cc1nnc(NC(=O)C2CCN(C(=O)c3ccco3)CC2)s1	?	-20.1%	10µM*	-0.2	-11.3%	-2.0
CCOC(=O)C1(C)/C(=N/Nc2cccc(Cl)c2)C(=O)C(=O)N1c1ccccc1 (configuration not stated)	?	?	?	-7.6	28.2µM*	-1.2
O=C(Nc1cc(S(=O)(=O)N2CCOCC2)ccc1N1CCCCC1)c1ccc(Cl)cc1	?	-8.7%	?	-8.1	-35.7%	-6.9
O=C(CN1CCN(c2ccc(O)cc2)CC1)Nc1cc(S(=O)(=O)N2CCCC2)ccc1Cl	?	?	8.91µM*	?	?	?
CCOC(=O)c1ccc(N2C(=O)c3n[nH]c(-c4ccco4)c3C2c2cccc(F)c2)cc1 (configuration not stated)	-12.8%	.	?	.	?	.
C#CCOCCOCCOCCNc1nc(N2CCN(C(=O)Cn3cc(CCCCN)nn3)CC2)nc(N2CCN(C(=O)Cn3cc(CCCN=C(N)N)nn3)CC2)n1	29.5%	8.4%	4.1%[2.33 µM]	2.0	-16.3%	6.1
CC(C)C(NCc1c(Cl)cccc1Cl)C(=O)O (configuration not stated)	15.9%	-0.7%	79.4µM*	4.7	-17.9%	19.2
CC(C)(C)c1ccc(C(=O)Nn2cnnc2)cc1	34.6%	-3.1%	-6.4%	1.0	-8.9%	-0.2
COc1ccc(N2CCN(c3oc(-c4ccccc4C)nc3S(=O)(=O)c3ccccc3)CC2)cc1	4.3%	?	?	.	-35.8%	.
COc1ccccc1CNN	-1.9%	?	25.1µM*	-6.1	39.8µM*	-6.4
CCCc1cc(-c2n[nH]c(=S)n2CC(C)C)cs1	-1.6%	-29.9%	2µM*	1.9	79.4µM*	-1.1
CC(=O)N1CCc2cc(Br)cc(S(=O)(=O)N3CCC(C(=O)O)CC3)c21	-0.1%	-29.7%	50.1µM*	-21.1	-13.1%	0.0
COc1ccc(N2CCN(C(=O)C(=O)c3cc(OC)c4ccccc4c3)CC2)cc1	.	.	.	-18.8	.	-19.4
